Measured values: the antibiotic and cytotoxicity screens of Wong et al. (2023)
Hit rate of the full screen: of about 39,000 compounds, about 3,300 (8.5%) were called active. For the sample, actives were picked, then their nearest neighbours and some compounds at random.

Each molecule was assayed on HepG2 (assay: cytotoxicity call (relative viability < 0.9)). Settings: 10 µM.

SMILES	cytotoxicity call
Cc1cc(O)c(C=O)c2c1C(=O)Oc1c(COC(=O)C=CC(=O)O)c(O)c(C(=O)O)c(C)c1O2	inactive
O=C(C[C@@H]1C=C[C@H](NS(=O)(=O)c2ccccc2)[C@H](CO)O1)NCc1ccncn1	inactive
C[C@@H]1CN([C@@H](C)CO)C(=O)c2cc(NC(=O)CCN3CCOCC3)ccc2O[C@@H]1CN(C)Cc1ccncc1	inactive
Cc1ccc(S(=O)(=O)N(C)C[C@H]2Oc3ccc(N(C)C)cc3CC(=O)N([C@H](C)CO)C[C@H]2C)cc1	inactive
C[C@@H]1CN([C@@H](C)CO)C(=O)c2cc(NC(=O)Nc3cccc4ccccc34)ccc2O[C@@H](C)CCCCO[C@@H]1CN(C)S(=O)(=O)c1ccc(Cl)cc1	inactive
COc1ccc(CN(C)C[C@@H]2OCCCC[C@H](C)Oc3ccc(NS(=O)(=O)c4ccc(OC)cc4)cc3C(=O)N([C@@H](C)CO)C[C@@H]2C)cc1	active
C[C@H]1CCCCO[C@H](CN(C)S(=O)(=O)c2cn(C)cn2)[C@@H](C)CN([C@@H](C)CO)C(=O)c2cc(NC(=O)Nc3ccc(C(F)(F)F)cc3)ccc2O1	inactive
C[C@@H]1CCCCO[C@H](CN(C)CC2CCCCC2)[C@@H](C)CN([C@H](C)CO)C(=O)c2cc(NC(=O)Cc3ccccc3)ccc2O1	inactive
C[C@@H]1CCCCO[C@@H](CN(C)C(=O)c2ccccc2)[C@@H](C)CN([C@@H](C)CO)C(=O)c2cc(NC(=O)NC3CCCCC3)ccc2O1	inactive
CCCC(=O)Nc1ccc2c(c1)OC[C@H](C)N(Cc1ccc(-c3ccccn3)cc1)C[C@@H](C)[C@H](OC)CN(C)C2=O	inactive
O=C(C[C@H]1CC[C@@H]2[C@H](COC[C@@H](O)CN2C(=O)Nc2ccc(Cl)cc2)O1)NC1Cc2ccccc2C1	inactive
C[C@H]1CN([C@@H](C)CO)C(=O)c2cc(NC(=O)Nc3cccc4ccccc34)ccc2O[C@H]1CN(C)C(=O)Nc1cccc2ccccc12	inactive
C[C@@H]1CN([C@H](C)CO)C(=O)c2cc(NC(=O)Cc3ccccc3)ccc2O[C@@H](C)CCCCO[C@H]1CN(C)Cc1ccc(C(F)(F)F)cc1	active
CO[C@H]1CN(C)C(=O)c2cc(NC(=O)NC(C)C)ccc2OC[C@H](C)N(Cc2ccc(-c3ccccn3)cc2)C[C@@H]1C	active
C[C@H]1CCCCO[C@H](CN(C)C(=O)Nc2ccc(C(F)(F)F)cc2)[C@@H](C)CN([C@@H](C)CO)C(=O)c2cc(NC(=O)Nc3ccc(F)cc3)ccc2O1	inactive
NC(=O)CC1=NC(=O)CS1	inactive
Cc1cc(=O)oc2c(O)c(O)ccc12	active
C[C@H](CO)N1C[C@H](C)[C@@H](CN(C)Cc2ccc(C(F)(F)F)cc2)Oc2c(NC(=O)Nc3ccc(F)cc3)cccc2C1=O	active
CC(C)CC#Cc1ccc2c(c1)O[C@@H](CN(C)C(=O)C1CCOCC1)[C@H](C)CN([C@H](C)CO)S2(=O)=O	inactive
C[C@@H]1CN([C@@H](C)CO)C(=O)Cc2cc(NC(=O)Nc3ccc(C(F)(F)F)cc3)ccc2O[C@H]1CN(C)C(=O)Nc1ccc2c(c1)OCO2	inactive
COc1cccc2c1C(=O)c1c(O)c3c(c(O)c1C2=O)C[C@@](O)(C(=O)CO)C[C@@H]3O[C@H]1C[C@H](N)[C@@H](O)[C@H](C)O1	active
O=c1[nH][n+](-c2ccccc2)no1	inactive
O=C(OC[C@H]1O[C@@H](OC(=O)c2cc(O)c(O)c(O)c2)[C@H](O)[C@@H](O)[C@@H]1O)c1cc(O)c(O)c(O)c1	inactive
Cc1noc(C)c1NC(=O)Nc1ccc2c(c1)C(=O)N([C@@H](C)CO)C[C@@H](C)[C@H](CN(C)Cc1ccc(Oc3ccccc3)cc1)O2	inactive

SMILES	cytotoxicity call
C[C@@H]1CN([C@@H](C)CO)C(=O)c2c(c3ccccc3n2C)-c2ccccc2CO[C@@H]1CN(C)Cc1ccc(O)cc1	inactive
C[C@H](CO)N1C[C@H](C)[C@H](CN(C)Cc2ccc(Oc3ccccc3)cc2)Oc2ccc(NS(=O)(=O)c3ccccc3)cc2C1=O	inactive
CO[C@H]1CN(C)C(=O)c2cc(NC(=O)C3CCOCC3)ccc2OC[C@@H](C)N(Cc2cccnc2)C[C@@H]1C	inactive
C#CC1(O)CCC2C3CCC4=CC(=O)CCC4C3CCC21CC (stereo not drawn)	inactive
C[C@@H]1CN([C@H](C)CO)C(=O)c2cc(NC(=O)C3CC3)ccc2O[C@@H]1CN(C)S(=O)(=O)c1cn(C)cn1	inactive
Nc1nc(S)c2nc[nH]c2n1	active
C[C@H](CO)N1C[C@H](C)[C@H](CN(C)S(=O)(=O)c2ccc(Cl)cc2)OCCCC[C@H](C)Oc2ccc(NS(=O)(=O)c3cccs3)cc2C1=O	inactive
C[C@H](CO)N1C[C@H](C)[C@H](CN(C)C(=O)Nc2ccc(C(F)(F)F)cc2)Oc2ccc(NC(=O)Cc3cn(C)c4ccccc34)cc2CC1=O	inactive
CO[C@H]1CN(C)C(=O)c2cc(NC(=O)CC(F)(F)F)ccc2OC[C@@H](C)N(S(=O)(=O)c2cn(C)cn2)C[C@H]1C	inactive
CC(C)NC(=O)Nc1ccc2c(c1)CC(=O)N([C@H](C)CO)C[C@@H](C)[C@H](CN(C)Cc1ccc(C(=O)O)cc1)O2	inactive
C[C@@H]1CN([C@@H](C)CO)C(=O)c2cccc(NC(=O)Nc3ccc(F)cc3)c2O[C@H]1CN(C)Cc1ccc(-c2ccccc2)cc1	inactive
C[C@@H]1CN([C@H](C)CO)C(=O)c2cc(NC(=O)Nc3cccc4ccccc34)ccc2O[C@@H](C)CCCCO[C@@H]1CN(C)CC1CCCCC1	active
Cc1ccc(S(=O)(=O)N[C@@H]2CC[C@H](CCNC(=O)CN3CCOCC3)O[C@H]2CO)cc1	inactive
O=C(C1=C[C@@H](c2coc3ccccc3c2=O)C[C@@H](OCCCCO)O1)N1CCN(Cc2ccc3c(c2)OCO3)CC1	inactive
CCS(=O)(=O)N1CC[C@]2(CC1)CN([C@H](CO)c1[nH]c3cc(ccc3c12)OC)S(=O)(=O)c1cn(cn1)C	inactive
COc1ccccc1-c1ccc2c(c1)O[C@@H](CN(C)C(=O)c1ccncc1)[C@H](C)CN([C@@H](C)CO)S2(=O)=O	inactive
C[C@@H]1CN([C@H](C)CO)C(=O)c2cc(NC(=O)Nc3ccccc3)ccc2O[C@@H](C)CCCCO[C@H]1CN(C)Cc1ccccc1	active
CCO/C(O)=C1/C(=O)CN(C)C1=O	inactive
C[C@@H]1CCCCO[C@H](CN(C)CC2CCCCC2)[C@H](C)CN([C@H](C)CO)C(=O)c2cc(NC(=O)Nc3ccccc3)ccc2O1	active
CCCCC(=O)OCC(=O)[C@]1(O)Cc2c(O)c3c(c(O)c2[C@@H](O[C@H]2C[C@H](NC(=O)C(F)(F)F)[C@H](O)[C@H](C)O2)C1)C(=O)c1c(OC)cccc1C3=O	active
CCn1c(=O)c(-c2cc(NC(=O)Nc3ccccc3)c(F)cc2Br)cc2cnc(NC)cc21	active
C[C@H](CO)N1C[C@H](C)[C@H](CN(C)Cc2ccc(C(F)(F)F)cc2)OCCCC[C@H](C)Oc2ccc(NC(=O)c3ccncc3)cc2C1=O	inactive
C[C@H](CO)N1C[C@H](C)[C@H](CN(C)C(=O)Nc2cccc3ccccc23)Oc2ccc(NC(=O)Cn3cnnn3)cc2CC1=O	inactive
N=C(N)c1ccc2nc(-c3cc(CC(=O)N[C@@H](CC(=O)O)C(=O)O)cc(-c4cc(S(N)(=O)=O)ccc4O)c3O)[nH]c2c1	inactive
